Here are results for 61 compounds from PubChem BioAssay AID738 (SRMLSC, 2007).

In all, about 98,000 compounds went through this assay and about 4,900 (5%) were called active. This is one part of a sample in which actives are shown more often than they occur. Cut-off read from the data, not from the text of the source: active = inhibition above about 30%; inactive = the rest.

This test is described as follows: yeast control strain growth suppression – counter-screen for post-Golgi transport modulator project, primary screen (AID 738). Particulars: efflux-deficient yeast background strain, growth absorbance A615, 16 h; at 10 µM; active compounds read high.
Consider `COc1cc(OC)c(C(=O)Nc2ccc(N(C)C)cc2)cc1OC`, for which the inhibition was 27.7% (inactive).
Then `COc1ccc(C)cc1NC(=O)CCC(=O)Nc1nnc(C(F)(F)F)s1`, with 0.61% (inactive).
Then `CC(C)Oc1ccc(CCc2n[nH]c(=S)n2Cc2ccccc2)cc1`, with -1.67% (inactive).
Next, `CCOC(=O)CSc1nnc(-c2ccncc2)o1`: 2.24% (inactive).
Consider `O=C(CCN1C(=O)c2ccncc2C1=O)Nc1ccc2c(c1)OCCO2`, for which the inhibition was 30.7% (active).
With `CCNCc1cc2cc(C)ccc2[nH]c1=O`, the inhibition is -2.22% (inactive).
Turning to `CCc1ccc(CNC(=O)CCc2nc(-c3cccs3)no2)cc1`, the inhibition is 7.1% (inactive).
Consider `COc1ccc(C)cc1NC(=O)c1[nH]c(C)c(C(C)=O)c1C`, for which the inhibition was 55% (active).
Then `Cc1ccccc1OCC(=O)Nc1ccc(N2CCN(C(=O)C(C)C)CC2)c(Cl)c1`, with 6.6% (inactive).
Next, `O=C(c1cc(-c2ccc(O)cc2)on1)N1CCCc2ccccc21`: 23.4% (inactive); `Cc1cccc(CSc2nnc(NC(=O)CSc3nnc(C)s3)s2)c1`: 22.5% (inactive).
Next, `Cc1cc(C)cc(NS(=O)(=O)c2ccc(Oc3ncc(C(F)(F)F)cc3Cl)cc2)c1`: 33% (active); `CC(=O)OCc1cc2cc(C)ccc2[nH]c1=O`: -5.13% (inactive); `COc1ccc(-c2ccc(Nc3ccc(S(=O)(=O)N4CCCC4)cc3)nn2)cc1OC`: -1.56% (inactive).
On to `CCOC(=O)N1CCN(C(=O)c2ccc(S(=O)(=O)c3ccc(C)cc3)c(NC(C)=O)c2)CC1`, for which the inhibition is 7.81% (inactive).
Next, `Cn1cccc1Cc1nnc(SCC(=O)NCCc2ccccc2)n1-c1ccc(F)cc1`: 2.46% (inactive); `Cc1ccc(NC(=S)NC(=O)c2ccc(-c3ccccc3)cc2)c(C)c1`: 0.3% (inactive); `CCOc1ccccc1Oc1cn[nH]c1-c1ccc(OC)cc1O`: 52.3% (active).
Then `COc1cc(/C=N/NC(=O)Nc2ccccc2)ccc1OCCOc1ccccc1C`, with -1.48% (inactive); and `CCOC(=O)c1sc2nc(SC)nc(-c3ccccc3)c2c1N`, with -7.15% (inactive); and `Cc1nc(SCC(=O)N2CC(=O)Nc3ccccc32)c2c(C)c(C)sc2n1`, with 2.3% (inactive).
Then `N#Cc1nc(COc2ccc(-c3ccccc3)cc2)oc1NCc1cccnc1`, with 94.2% (active).
Turning to `COc1ccc(CCNC(=O)COC(=O)c2ccc[nH]c2=O)cc1`, the inhibition is 8.99% (inactive).
Then `Cc1ccc(-c2noc(CSc3nnnn3-c3ccccc3)n2)cc1`, with 48.9% (active).
Consider `CCOC(=O)N1CCN(C(=O)c2ccc3c(c2)N(Cc2ccc(C)cc2)CCS3)CC1`, for which the inhibition is 34.6% (active).
Next, `COc1ccc(/C(O)=C2\C(=O)C(=O)N(Cc3ccco3)C2c2ccc(OC)cc2OC)cc1` (stereo unspecified): -3.5% (inactive); `O=C(Nc1ccccc1)OCc1cn(-c2ccc(Cl)cc2)nn1`: 17.4% (inactive).
Then `O=C(CN1CCN(S(=O)(=O)c2ccc(Cl)s2)CC1)NCc1ccc(Cl)cc1`, with 15.8% (inactive); and `CCC(=O)N(Cc1ccccc1)c1ccccn1`, with 1.04% (inactive).
Next, `COc1ccc(C(c2nnnn2C2CCCCC2)N2CCN(c3ccccc3F)CC2)cc1` (stereo unspecified): 50.5% (active).
On to `CCOC(=O)c1c(NC(=O)c2ccc(N3CCOCC3)c([N+](=O)[O-])c2)sc(C)c1C`, for which the inhibition was 3.45% (inactive).
Next, `Cc1cc(C)c(NC(=O)CS(=O)CC(=O)Nc2cccnc2)c(C)c1` (stereo unspecified): -5.42% (inactive).
Next, `COc1ccc(C(=O)N2CCc3cc(OC)c(OC)cc3C2c2cccc([N+](=O)[O-])c2)cc1` (stereo unspecified): 20% (inactive); `COc1ccc(C(=O)NNC(=O)c2cnccn2)cc1[N+](=O)[O-]`: 7.69% (inactive).
Next, `CCCCOC(=O)c1ccc(N2C(=O)CC(N3CCN(C/C=C/c4ccccc4)CC3)C2=O)cc1` (stereo unspecified): 30.1% (active); `O=C(c1ccc(F)cc1)c1c[nH]c(C(=O)NCc2cccnc2)c1`: 1.34% (inactive); `Cc1ccc2oc(=O)c3cnn(CC(=O)N4CCN(c5ccccn5)CC4)c3c2c1`: -3.03% (inactive).
For `C=CCNC(=O)c1cc2nc(C3CC3)cc(C(F)F)n2n1`, the inhibition is 11% (inactive).
On to `O=c1onc(-c2cccs2)n1Cc1ccccc1`, for which the inhibition was 2.85% (inactive).
For the compound `O=C(Nc1nnc(SCc2ccc(Cl)cc2Cl)s1)C1COc2ccccc2O1` (stereo unspecified), the inhibition was 5% (inactive).
Then `Clc1ccc(-c2cc(COc3ccccc3)no2)cc1Cl`, with 5.93% (inactive); and `Clc1ccccc1SCc1nc2ccccc2[nH]1`, with 9.02% (inactive); and `COc1cc(Cl)c(C)cc1NC(=O)CSc1nnc(-c2ccco2)n1CC(C)C`, with 34% (active).
Then `CC(NCCO)C(=O)C12CC3CC(CC(C3)C1)C2` (stereo unspecified), with -1.14% (inactive).
Next, `NC(=O)C1CCN(C(=O)c2ccc(C(F)(F)F)cc2)CC1`: 36.9% (active); `N/C(Cc1ccc([N+](=O)[O-])cc1)=N\OC(=O)COc1ccc2ccccc2c1`: 18.8% (inactive).
Turning to `CC(C)c1ccc(N2CCN(C(=O)c3ccccc3NC(=O)/C=C(\C(=O)O)c3ccccc3)CC2)cc1`, the inhibition was 11.3% (inactive).
Take `Cc1noc(C)c1CSCC(=O)Nc1nc2ccc(Oc3ccccc3)cc2s1`: the inhibition was 56.3% (active).
Next, `CC(=O)Nc1cc(C(=O)O)ccc1S(=O)(=O)c1ccc(Cl)cc1`: 8.39% (inactive); `COc1cccc(C(=O)NNC(=O)c2ccccc2Br)c1`: 0% (inactive).
Then `O=C(CNC(=O)c1ccc(Cl)cc1Cl)NCC(=O)Nc1ccccc1N1CCOCC1`, with 1.21% (inactive).
Then `Cn1nc(C(F)(F)F)c(C(=O)Nc2cccc(C(F)(F)F)c2)c1SCc1ccc(Cl)cc1`, with 9.33% (inactive).
In the case of `COc1ccccc1N1CCN(Cc2nnnn2CCc2ccccc2)CC1`, the inhibition was 7.81% (inactive).
On to `COc1cccc(N(CC(=O)N2CCc3ccccc3C2)S(C)(=O)=O)c1`, for which the inhibition is 2.59% (inactive).
Next, `Cc1ccc(SCC2=NNC(=O)C2)cc1`: -3.86% (inactive).
Then `Cc1cccc(N(C(=O)Cc2cccs2)C(C(=O)NC2CCCC2)c2ccsc2)c1` (stereo unspecified), with 2.59% (inactive); and `CSCCC(NS(=O)(=O)c1ccc2c(c1)oc(=O)n2C)C(=O)NC1CCCc2ccccc21` (stereo unspecified), with -5.76% (inactive).
As for `CCN(CC)S(=O)(=O)c1cc([N+](=O)[O-])ccc1NNC(=O)Nc1ccccc1`, the inhibition is 5.17% (inactive).
Next, `Cc1cc2cc3c(cc2nc1SCC(=O)Nc1c(C)cccc1C)CCC3`: 13.7% (inactive).
Next, `CCC(=O)c1ccc(OCC(O)CN2CCN(c3cccc(C(F)(F)F)c3)CC2)cc1` (stereo unspecified): 38.7% (active); `O=C(CSc1nc2ncccc2[nH]1)Nc1ccc2c(c1)OCCO2`: 0.61% (inactive).
